Measured values reported in PubChem BioAssay (Tox21).
“And” between values parts separate entries of the source, which are not always exact repeats. Identical values can stand only once. Inconclusive results are not listed. Some compounds were tested as several samples or in several runs, with calls that do not always agree. The source made the active and inactive calls. Calls follow the shape of the dose curve; as a rule, active = well fitted cell-killing curve with a large enough effect in the repeat runs; inconclusive = weak or mixed curves; inactive = flat fitted curve, though single readings scatter.

assay: qHTS assay to identify small molecule antagonists of the estrogen related receptor (ERR) signaling pathway from Tox21 library - cell viability counter screen (AID 1224834); settings: ERR reporter cells viability, CellTiter-Fluor, 17.5 h; series mostly up to 92.4 µM; viability change, negative = cytotoxic: at the top concentration; also: nearly all actives have a fitted effect of over 30% in size
Source text: National Center for Advancing Translational Sciences [NCATS]
NIH Chemical Genomics Center [NCGC]
U.S. Environmental Protection Agency [EPA]
National Institutes of Environmental Health Sciences [NIEHS]
National Toxicology Program [NTP]
U.S. Food and Drug Administration [FDA]
Estrogen related receptors (ERRs), the first orphan nuclear receptors discovered, play an important role in the control of cellular energy metabolism. ERRs are required for high-energy production in response to the environmental challenges. ERR-alpha was also identified as an adverse marker for breast cancer progression; ERR-alpha-positive tumors have a poor prognosis. To screen and to identify environmental compounds that perturb the ERR signaling pathways could provide valuable information for potential therapeutic or preventive measures in the treatment of metabolic disease. To differentiate true ERR antagonists or agonist from cytotoxic substances, the assay is multiplexed with cell viability assay.
Tox21 Assay Protocol Summary:
The ERR cells were dispensed at 2,000 cells/5 ul/well in 1536-well white plates using a Multidrop dispenser. After the assay plates were incubated at a 37 C/5% CO2 incubator for 6 hours, 23 nL of compounds dissolved in DMSO, positive and negative controls or DMSO only was transferred to the assay plate by a pin tool. The plates were incubated at 37 C for 17.5 hours. 1 ul/well of CellTiter-Fluor reagent was added into the assay plates using a Flying Reagent Dispenser. After 30-minute incubation at 37 C/5% CO2, the fluorescence intensity in the plates was measured using a ViewLux plate reader.
% is scaled to controls: 0 for no effect and ±100 for the full control effect; potency is read from the fitted curve at half-maximal effect.

Compound	viability change, negative = cytotoxic	Potency
O=C(Cl)c1ccccc1	0.408% (inactive)	–
O=C1C2CC=CCC2C(=O)N1SC(Cl)(Cl)Cl (stereo not given)	–	inactive and 53.6 µM (active)
C=C(Cl)CSC(=S)N(CC)CC	-0.072% (inactive)	–
CC#Cc1cc(C)nc(Nc2ccccc2)n1	-6.2% (inactive)	–
CCC(=O)OC1(c2ccccc2)CCN(C)CC1	5.14% (inactive)	–
CCC(C)C(C)(COC(N)=O)COC(N)=O (stereo not given)	0.632% [at 42.5 µM] (inactive)	–
Cc1ccc2cc(C)ccc2c1	2.61% (inactive)	–
NNC(N)=O	3.45% (inactive)	–
Cl/C=C/CCl	0.0684% (inactive)	–
CCN(CCO)CCn1c(Cc2ccccc2)nc2c1c(=O)n(C)c(=O)n2C	3.31% [at 42.5 µM] (inactive)	–
CCc1cc(OC)c(C[C@H](C)N)cc1OC	-2.78% (inactive)	–
C=CCc1cc(OC)c2c(c1)OCO2	1.43% (inactive)	–
C/C=C/CC#N	2.12% (inactive)	–
CCOP(=O)(CN(CCO)CCO)OCC	0.619% (inactive)	–
COC[C@@H](NC(C)=O)C(=O)NCc1ccccc1	8.07% [at 42.5 µM] (inactive)	–
CCC1(c2ccccc2)C(=O)N(COC)C(=O)N(COC)C1=O	8.21% [at 42.5 µM] (inactive)	–
CCN[C@H](C)Cc1cccc(C(F)(F)F)c1	4.82% (inactive)	–
c1cncc([C@@H]2CCCCN2)c1	2.73% (inactive)	–
C/C(=N\NC(=O)Nc1cc(F)cc(F)c1)c1ncccc1C(=O)O	–	inactive
CCCC(C)(COC(N)=O)COC(N)=O	1.41% (inactive)	–

Compound	viability change, negative = cytotoxic	Potency
CCCCOC(C)=O	0.67% (inactive)	–
NCCOS(=O)(=O)O	1.26% (inactive)	–
C=CCN1CC[C@]23CCCC[C@H]2[C@H]1Cc1ccc(O)cc13	0.199% [at 42.5 µM] (inactive)	–
CC(C)c1ccc(O)cc1	1.63% (inactive)	–
CCNc1nc(Cl)nc(NC(C)(C)C)n1	0.447% (inactive)	–
O=S1(=O)OCCO1	0.643% (inactive)	–
CCOC(=O)CCl	1.31% (inactive)	–
CCCC[N+](=O)[O-]	-0.892% (inactive)	–
CN1COCN(Cc2cnc(Cl)s2)/C1=N\[N+](=O)[O-]	-0.0286% (inactive)	–
O=C(CCl)NCO	3.64% (inactive)	–
C1CN2CCC1CC2	-1.78% [at 42.5 µM] (inactive)	–
NC(=O)CS(=O)C(c1ccccc1)c1ccccc1 (stereo not given)	5.86% [at 42.5 µM] (inactive)	–
CCC1(c2cccc(O)c2)CCCCN(C)C1 (stereo not given)	2.48% [at 42.5 µM] (inactive)	–
CC(C)C(C)(N)C#N (stereo not given)	-0.0551% (inactive)	–
CCCCCCC(=O)CCCCCC/C=C/C[C@@H](O)[C@H](O)[C@@](N)(CO)C(=O)O	6.53% [at 19 µM] (inactive)	–
COc1ccc(CN2CCNCC2)c(OC)c1OC	3.42% [at 42.5 µM] (inactive)	–
CNC(=O)Oc1cc(C)c(N(C)C)c(C)c1	-3.41% (inactive)	–
O=C(NC(O)C(Cl)(Cl)Cl)NC(O)C(Cl)(Cl)Cl (stereo not given)	2.34% [at 42.5 µM] (inactive)	–
N#CC(Br)(Br)C(N)=O	0.472% (inactive)	–
Cc1ccc(Cl)c(O)c1	-1.12% [at 42.5 µM] (inactive)	–
